Assay [1] has as its system Klebsiella pneumoniae. As to conditions: Concentration 20 uM; ASSAY_TEST Inhibition of Bacterial Growth; detection method Absorption (OD600); MEDIA CAMHB; plate type 384well; NBS; CORNING #3640; time 18 hr.
The subject of assay [2] is Candida albicans. As to conditions: 20 µM.
In assay [3] the test system is Cryptococcus neoformans. To be noted: Concentration 20 uM; ASSAY_TEST Inhibition of Fungal Growth; detection method Resazurin; Absorption (OD600-OD570); plate type 384well; NBS; CORNING #3640.

Potency and affinity values are given separately.

Usually Inhibition stands for the change of the read-out against control, counted positive when it falls.

For the compound `CCc1nc2ccc(C(=O)NCc3ccc4c(c3)OCO4)cn2c1N(C)Cc1cccs1`, the Inhibition was 5.86% in assay [1], 3.04% in assay [2] and -6.4% in assay [3].

For the compound `c1ccc(Oc2ccc(-c3cc(N4CCOCC4)[nH]n3)cc2)cc1`, the Inhibition in assay [1] is 8.77%; in assay [2], 5.83%; in assay [3], -7.11%.

For `CCN(CC)C(=O)N1CCN(C)CC1` [DIETHYLCARBAMAZINE], the Inhibition was 16.19% in assay [1], 2.79% in assay [2] and -5.92% in assay [3].

Consider `CCOC(=O)c1cc(-c2csc(Nc3c(C)cc(C)cc3C)n2)on1`, for which the Inhibition was 16.59% in assay [1], 2.27% in assay [2] and -12.46% in assay [3].

Take `Cc1cccc(NC(=O)c2cc(S(=O)(=O)N(C)c3ccc(F)cc3)ccc2Cl)n1`: the Inhibition was 14.02% in assay [1], 9.46% in assay [2] and -4.89% in assay [3].

Consider `Cc1cccc(-c2nc(Nc3ccncn3)c3sccc3n2)n1`, for which the Inhibition in assay [1] worked out at 15.76%; in assay [2], 3.59%; in assay [3], 61.44%.

On to `Cc1cc(NC(=O)c2ccc(S(=O)(=O)N(Cc3ccccc3)C(C)C)cc2)no1`, for which the Inhibition in assay [1] was 8.9%; in assay [2], 1.89%; in assay [3], -4.62%.

Consider `N#Cc1ccc(-c2ccc(OCC(N)=O)cc2)cc1`, for which the Inhibition in assay [1] is 5.71%; in assay [2], 3.25%; in assay [3], -13.05%.

Consider `O=C(NCc1ccco1)N1CCN(Cc2ccc(Cl)s2)CC1`, for which the values for the Inhibition in assay [1], in assay [2] and in assay [3] were 5.01%, 2.08% and -2.89%, respectively.

On to `COc1ccc(-c2cnc3ccc(N4CCCC4)nn23)cc1OC`, for which the Inhibition in assay [1] is 12.07%; in assay [2], 4.32%; in assay [3] it was -8.28%.

On to `CC(=O)N(CCN(C(=O)c1ccc(F)cc1)c1ccccc1)c1ccccc1`, for which the Inhibition in assay [1] is 8.37%; in assay [2] it was 4.16%; in assay [3] it was -8.06%.

On to `CC(C)=CCC/C(C)=C\CNCCNC1C2CC3CC(C2)CC1C3` (stereo not drawn), for which the Inhibition in assay [1] came out at 18.7%; in assay [2], 2.31%; in assay [3], 16.24%.

Take `COc1ccc2nc(C)cc(OCC(=O)NCc3ccccc3)c2c1`: the Inhibition in assay [1] is 19.56%; in assay [2] it was 2.81%; in assay [3], -4.71%.

Regarding `O=S(=O)(c1ccc(Cl)cc1)N1CCN(C(=S)NCc2ccco2)CC1`, the Inhibition in assay [1] was 5.39%; in assay [2], 4.22%; in assay [3], -0.21%.

`COc1ccc(C2=NN(C3CCCCCC3)C(=O)C2(C)C)cc1OCCCCOc1ccc(-c2nn[nH]n2)cc1`: the Inhibition in assay [1] is 0.76%; in assay [2] it was 5.32%; in assay [3], -17.73%.

Turning to `Cc1ncc(-c2ccnc(Nc3ccc(S(C)(=O)=O)cc3)n2)n1C(C)C` [AZD-5438], the Inhibition was 16.86% in assay [1], 6.64% in assay [2] and -6.72% in assay [3].

Regarding `COC(=O)c1c(NC(=O)c2cc3ccccc3oc2=O)sc2c1CCN(Cc1ccccc1)C2`, the Inhibition was 12.75% in assay [1], 2.23% in assay [2] and -2.1% in assay [3].

Take `CS(=O)(=O)c1cccc(-c2cnc3[nH]cc(-c4ccc(CCC(=O)O)cc4)c3c2)c1`: the Inhibition in assay [1] was 6.09%; in assay [2], 11.3%; in assay [3], -4.04%.

As to `COc1cccc(OC)c1C(=O)Nc1ccc(Cl)c(-c2nc3ccccc3s2)c1`, the Inhibition was 2.41% in assay [1], 4.58% in assay [2] and -8.77% in assay [3].

Consider `CS(=O)(=O)N1CCC(Cn2nc(Cc3cccc4ccccc34)c3c(N)ncnc32)CC1`, for which the Inhibition in assay [1] is 11.77%; in assay [2] it was 2.39%; in assay [3] it was -6.98%.

For `CC(=O)N1CCc2cc3nc(C)cc(C)c3cc21`, the Inhibition in assay [1] was 14.03%; in assay [2], 4.19%; in assay [3] it was -7.03%.

Consider `CCOc1ccccc1C(=O)Nc1cccc(-c2nc3ncccn3c2C)c1`, for which the Inhibition was 11.04% in assay [1], 6.34% in assay [2] and -7.75% in assay [3].

As for `NCC(=O)N1CCn2c(nc(-c3ccccc3)c2Nc2ccc3c(c2)OCO3)C1`, the Inhibition was determined as 4.52% in assay [1], 3.31% in assay [2] and 7.53% in assay [3].

For `Cc1ccc(-c2nc(CN(Cc3ccccn3)C(C)C)cs2)o1`, the results for the Inhibition in assay [1], in assay [2] and in assay [3] were 14.74%, 5.03% and -5.74%, respectively.

As to `COc1nc2ccc(Br)cc2cc1[C@@H](c1ccccc1)[C@@](O)(CCN(C)C)c1cccc2ccccc12.O=C(O)C(F)(F)F`, the Inhibition was 17.53% in assay [1], 4.38% in assay [2] and 56.58% in assay [3].

Regarding `Cc1nnc(NCc2cccc(Cl)c2)c2ccccc12`, the Inhibition is 13.85% in assay [1], 3.34% in assay [2] and -11.95% in assay [3].

`Cc1noc(C)c1COc1cccc(C(=O)N=c2[nH]cccc2C)c1`: the Inhibition in assay [1] was 14.67%; in assay [2], 1.92%; in assay [3] it was -9.25%.

Take `CCC(Sc1nc2ccccc2o1)C(=O)Nc1nnc(C)s1` (stereo not drawn): the figures for the Inhibition in assay [1], in assay [2] and in assay [3] were -2.47%, 4.83% and -9.17%, respectively.

With `CNc1nnc(Sc2cnn(-c3ccccc3)c(=O)c2Cl)s1`, the figures for the Inhibition in assay [1], in assay [2] and in assay [3] were 0.48%, 4.99% and -9.44%, respectively.

In the case of `CCc1ccccc1-n1c(C)cn2c3c(=O)n(C(C(=O)OC)C(C)C)c(=O)n(C)c3nc12` (stereo not drawn), the values for the Inhibition in assay [1], in assay [2] and in assay [3] were 8.42%, 0.33% and -8.91%, respectively.

For `O=C(Cn1ccnc1[N+](=O)[O-])NCc1ccccc1` [BENZNIDAZOLE], the results for the Inhibition in assay [1], in assay [2] and in assay [3] were 18.48%, 2.82% and -2.09%, respectively.
